Where “and” joins values, the source holds several entries; their conditions need not be identical. Equal entries are not always repeated. More than one record can exist for a structure, and the calls need not agree. Calls of active or inactive are those of the source. How the source made its calls: active means hit-call score of the fitted dose curve at least 0.9, where 1 is the maximum; inactive means score below 0.9.
Experiments:
[1] = IUF_NPC1b_proliferation_BrdU_72hr: Leibniz Research Institute for Environmental Medicine (IUF) 72-hour Neural Progenitor Cell Bromodeoxyuridine (BrdU) Proliferation Assay (NPC1b) (AID 2284207)
Method in brief: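 hNPC spheres (primary, GW 16-19 fetal cortex), single sphere/well, EGF+FGF medium; 72 h compound, no renewal; BrdU pulse last 16 h; luminescent ELISA; activity vs DMSO baseline; growth-factor withdrawal as positive control.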

[2] = IUF_NPC1_viability_72hr: Viability Assessment at 72 hours in the Leibniz Research Institute for Environmental Medicine (IUF) Neural Progenitor Cell Proliferation Assay (NPC1) (AID 2284209)
Method in brief: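 Human fetal-cortex neural progenitor spheres (0.25–0.35 mm, one per well) grown in EGF/FGF proliferation medium at 37C, pH 7.2-7.6, exposed 72 h without renewal; viability read as alamar blue resazurin-to-resorufin fluorescence relative to DMSO.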

[3] = CCTE_Mundy_HCI_Cortical_Synap_Neur_Matur_NeuriteSpotCountPerNeuriteLength: CCTE's Synaptogenesis and Neurite Maturation Assay in rat cortical cells for Neurite Spot Count per Neurite Length, Mundy Lab (AID 2284210)
Method in brief: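 Rat primary cortical cultures, glia arrested with AraC at DIV 5, were dosed with media change at DIV 7 and fixed at DIV 12. Synaptophysin puncta per MAP2-labelled neurite length were quantified by high-content imaging versus DMSO.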

[4] = CCTE_Mundy_HCI_Cortical_Synap_Neur_Matur_BPCount: CCTE's Synaptogenesis and Neurite Maturation Assay in rat cortical cells for Branch Point Count, Mundy Lab (AID 2284211)
Method in brief: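 Branch point number is quantified by automated imaging of fluorescently labelled neurites and synapses in rat primary cortical neurons exposed from DIV 7 to DIV 12. Activity is analysed relative to DMSO negative control.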

[5] = CCTE_Mundy_HCI_Cortical_NOG_NeuriteCount: CCTE's Neurite Outgrowth Assay in rat cortical cells for Neurite Count, Mundy Lab (AID 2284212);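 further: cells fixed about two days after chemical exposure began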
Method in brief: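 Neurite number per cell from high-content imaging of betaIII-tubulin immunostaining, with Hoechst nuclear counterstain.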

[6] = CCTE_Mundy_HCI_Cortical_NOG_NeuriteLength: CCTE's Neurite Outgrowth Assay in rat cortical cells for Neurite Length, Mundy Lab (AID 2284213);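 on AC50: neurites imaged about 48 to 50 h after chemical exposure began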
Method in brief: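 Neurite length was read by high-content imaging of βIII-tubulin-labelled neurites in rat primary cortical cultures. Activity was fitted relative to DMSO.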

[7] = CCTE_Mundy_HCI_Cortical_Synap_Neur_Matur_NeuriteLength: CCTE's Synaptogenesis and Neurite Maturation Assay in rat cortical cells for Neurite Length, Mundy Lab (AID 2284214)
Method in brief: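 Rat primary cortical cells were plated, treated with AraC at DIV 5 to arrest glial growth, then chemical-dosed with media change at DIV 7 through DIV 12. Fixed cells stained for MAP2, synaptophysin and Hoechst; neurite length quantified by high-content imaging.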

[8] = CCTE_Mundy_HCI_Cortical_Synap_Neur_Matur_NeuriteSpotCountPerNeuron: CCTE's Synaptogenesis and Neurite Maturation Assay in rat cortical cells for Neurite Spot Count per Neuron Count, Mundy Lab (AID 2284215)
Method in brief: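 Rat primary cortical cells received AraC at DIV 5, then chemicals with a media change at DIV 7, and were fixed at DIV 12. Synaptophysin puncta on MAP2-stained neurites per neuron were counted by high-content imaging, fitted relative to DMSO.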

[9] = CCTE_Mundy_HCI_Cortical_Synap_Neur_Matur_SynapseCount: CCTE's Synaptogenesis and Neurite Maturation Assay in rat cortical cells for Synapse Count, Mundy Lab (AID 2284218)
Method in brief: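 Rat primary cortical cells in 96-well plates received AraC at DIV 5 and were dosed with chemicals at DIV 7 with media change, through DIV 12 (288.33 h). Synapses per neuron counted by high-content imaging of MAP2/synaptophysin/Hoechst staining, versus DMSO baseline.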

[10] = TAMU_PeakParms_SingleDonor1434_Chronotropy: Texas A&M University (TAMU) 1.5-hr Human Induced Pluripotent Stem Cell (iPSC)-derived Cardiomyocytes Calcium (Ca+2) Flux Assay for Cardiotoxicity: Chronotropy (changes in peak frequency) (AID 2284217); conditions: actives raise or lower the signal
Method in brief: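 Using fluorescent Ca2+ flux, average beats per second are measured in human iPSC-derived cardiomyocytes treated 90 min (0.5% DMSO vehicle, 0.2–100 uM). Non-beating data points are removed; activity is modeled in both directions relative to DMSO controls.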

Measured: AC50

N#Cc1nn(-c2c(Cl)cc(C(F)(F)F)cc2Cl)c(N)c1S(=O)C(F)(F)F (configuration not stated)
active: [3] 15 µM | [8] 3.22 µM | [9] 3.22 µM
inactive: [1] | [2] | [4] | [5] | [6] | [7]

C=CCC1=C(C)[C@@H](OC(=O)[C@@H]2[C@@H](C=C(C)C)C2(C)C)CC1=O
inactive: [5] | [6]
active: [3] 20.5 µM | [4] 26.6 µM | [7] 23.9 µM | [8] 22.1 µM | [9] 22.2 µM

CCCCNC(=O)n1c(NC(=O)OC)nc2ccccc21
active: [4] 15 µM | [6] 11.1 µM | [7] 15 µM
inactive: [3] | [5] | [8] | [9]

CN(C)C(=S)SSC(=S)N(C)C
active: [1] 50.1 µM | [2] 74.6 µM | [3] 0.0765 µM | [4] 0.0767 µM | [5] 0.0733 µM | [6] 0.0588 µM | [7] 0.0549 µM | [8] 0.0745 µM | [9] 0.0587 µM

CCCCOC(=O)c1ccccc1C(=O)OCCCC
active: [3] 84.1 µM | [4] 50 µM | [7] 64.7 µM | [8] 50 µM | [9] 50 µM
inactive: [1] | [2] | [5] | [6]

Cc1ccc(-c2c(Cl)nc(C#N)n2S(=O)(=O)N(C)C)cc1
active: [1] 74.2 µM | [2] 83 µM | [3] 73.3 µM | [4] 71.1 µM | [5] 72.9 µM | [6] 85.3 µM | [7] 85.7 µM | [8] 70.3 µM | [9] 74.3 µM

CCOC(=O)CC(SP(=S)(OC)OC)C(=O)OCC (configuration not stated)
inactive: [1] | [2] | [3] | [4] | [7] | [8] | [9]
active: [4] 50 µM | [6] 77.6 µM and 15 µM | [7] 61.9 µM | [8] 50 µM | [9] 50 µM

COC(=O)N(OC)c1ccccc1COc1ccn(-c2ccc(Cl)cc2)n1
active: [1] 4.1 µM | [2] 7.52 µM | [3] 0.0823 µM | [4] 0.0563 µM | [5] 0.141 µM | [6] 0.153 µM | [7] 0.0838 µM | [8] 0.0537 µM | [9] 0.0709 µM

CNC(=O)ON=CC(C)(C)SC
inactive: [1] | [2] | [3] | [4] | [5] | [6] | [7] | [8] | [10] | [9]

CCCCC(CC)COC(=O)c1ccccc1C(=O)OCC(CC)CCCC (configuration not stated)
inactive: [1] | [2]
active: [3] 8.06 µM and 7.58 µM | [4] 3.03 µM | [6] 8.99 µM and 15 µM | [7] 3.85 µM and 4.26 µM | [8] 5.47 µM and 3.59 µM | [10] 50 µM | [9] 6.28 µM and 4 µM

CCCCNC(=O)OCC#CI
inactive: [10]

COP(N)(=O)SC (configuration not stated)
inactive: [1] | [2] | [3] | [4] | [5] | [6] | [7] | [8] | [9]
active: [4] 0.0258 µM

CCOc1cc(Oc2ccc(C(F)(F)F)cc2Cl)ccc1[N+](=O)[O-]
inactive: [1] | [2]
active: [3] 14.3 µM | [4] 14.8 µM | [6] 50 µM | [7] 16.1 µM | [8] 11.6 µM | [9] 11.9 µM

C=CCC1=C(C)C(OC(=O)C2C(C=C(C)C)C2(C)C)CC1=O (configuration not stated)
inactive: [3] | [4] | [5] | [6] | [7] | [8] | [9]

CO/C=C(/C(=O)OC)c1ccccc1Oc1cc(Oc2ccccc2C#N)ncn1
active: [3] 5.11 µM | [4] 3.25 µM | [5] 2.73 µM | [6] 2.58 µM | [7] 3.56 µM | [8] 2.75 µM | [9] 3.62 µM
inactive: [1] | [2]

Oc1ccccc1-c1ccccc1
active: [10] 45.1 µM

CC(C)(C)c1ccc(CSc2cnn(C(C)(C)C)c(=O)c2Cl)cc1
inactive: [2]
active: [1] 0.0138 µM | [3] 0.000994 µM | [4] 0.000559 µM | [5] 0.00768 µM | [6] 0.00479 µM | [7] 0.000626 µM | [8] 0.000469 µM | [9] 0.000602 µM

COP(=S)(OC)Oc1nc(Cl)c(Cl)cc1Cl
inactive: [1] | [2]
active: [4] 24.8 µM | [5] 25.9 µM | [6] 23.1 µM | [7] 25.9 µM | [8] 20.7 µM | [9] 22.4 µM

C=CC1(C)OC(=O)N(c2cc(Cl)cc(Cl)c2)C1=O (configuration not stated)
inactive: [1] | [2] | [3] | [4] | [5] | [6] | [7] | [8] | [9]
